Active and inactive are the calls of the source. The call rests on the fitted dose curve.

This test in a line: qHTS drug screen for cell cycle checkpoint inhibitors in PARPi-resistant BRCA-mutant ovarian cancer cell lines. (AID 1963452). Particulars: PEO1/OlaR viability, CellTiter-Glo luminescence, 96 h; active compounds read low. The method, boiled down: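 PEO1, PEO4 and PEO1/OlaR ovarian cancer cells, 600 per well, exposed 96 h at 37C to a dilution series. Viability read by CellTiter-Glo luminescence, normalized to DMSO and empty wells; activity summarized as Z-AUC.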
Turning to `Cc1ccc(NC(=O)c2cccc(N(C)C)c2)cc1NC(=O)c1ccc(O)cc1`, the Z-AUC is 1.75 (inactive).

`O=C(O)CCNc1cc(N2CCc3ccccc3CC2)nc(-c2ccccn2)n1`: the Z-AUC was 0.743 (inactive). Take `CC(=O)NCCC(=O)N[C@@H](CCC(N)=O)C(=O)N[C@@H](CO)C(=O)N[C@@H](CCC(N)=O)C(=O)N[C@@H](CCC(N)=O)C(=O)N[C@H](C(=O)N[C@@H](Cc1ccccc1)C(=O)N[C@]1(C)CCCCCCC=CCCC[C@@](C)(C(=O)N[C@@H](CCC(N)=O)C(=O)N[C@@H](CC(N)=O)C(N)=O)NC(=O)[C@H](CC(C)C)NC(=O)[C@H](CC(C)C)NC(=O)[C@@H](CCCNC(=N)N)NC(=O)[C@H](Cc2c[nH]c3ccccc23)NC(=O)[C@H](CC(C)C)NC(=O)[C@H](CC(N)=O)NC1=O)[C@H](C)O`: the Z-AUC was -0.975 (inactive). For `CC1CCN(c2cc(N3CCN(C)CC3)ccc2NC(=O)c2cc(C#N)c[nH]2)CC1` the value was -1.13 (inactive). For `CNC(=O)c1cc(Oc2ccc(NC(=O)Nc3ccc(Cl)c(C(F)(F)F)c3)c(F)c2)ccn1` the value was 0.96 (inactive).

As for `Cc1ccccc1C(=O)c1ccc(Nc2ccc(Br)cc2N)cc1Cl`, the Z-AUC is -0.304 (inactive). Consider `Cc1cc(-c2ncc(CC(=O)Nc3ccc(-c4cnccn4)cn3)cc2C)ccn1`, for which the Z-AUC was -1.15 (inactive). For `O=C(CO)N1CCC(c2[nH]nc(-c3ccc(Cl)cc3)c2-c2ccncn2)CC1` the value was -0.00709 (inactive); for `COc1ccc(Cn2ccc3ccc(C(=O)NO)cc32)cc1`, 1.36 (inactive). The figure for `CC1=C(CC(=O)O)c2cc(F)ccc2C1=Cc1ccc(S(C)=O)cc1` (stereo unspecified) is -0.123 (inactive); for `CCc1cccc(CC)c1NC(=O)N1Cc2[nH]nc(NC(=O)c3ccc(N4CCN(C)CC4)cc3)c2C1` it is -0.0238 (inactive). The figure for `Cn1cc(-c2ccc3nnc(Sc4ccc5ncccc5c4)n3n2)cn1` is 1.3 (inactive); for `CCCC1OC2C[C@@H]3[C@H]4CCC5=CC(=O)C=C[C@]5(C)[C@H]4C(O)C[C@]3(C)[C@]2(C(=O)CO)O1` (stereo partly specified) it is -0.0333 (inactive). As to `CC[C@H](CC#N)OC(=O)N[C@@H](C)c1cccc(NC(=O)Nc2ccc(-c3cnco3)c(OC)c2)c1`, the Z-AUC was 0.186 (inactive).

For the compound `Cc1ccccc1-n1c(Cn2nc(-c3cccc(O)c3)c3c(N)ncnc32)nc2cccc(C)c2c1=O`, the Z-AUC is -1.13 (inactive).

Take `NS(=O)(=O)c1ccc(Nc2nc(OCC3CCCCC3)c3[nH]cnc3n2)cc1`: the Z-AUC is -1.43 (inactive). As to `c1ccc(-c2oc3ncnc(NC[C@@H]4CCCO4)c3c2-c2ccccc2)cc1`, the Z-AUC is -1.81 (inactive). In the case of `CN[C@@H](C)[C@H]1[C@H](O)C[C@@]2(C)[C@@H]3CC[C@H]4C(C)(C)[C@@H](NC)CC[C@@]45C[C@@]35CC[C@]12C`, the Z-AUC was 0.117 (inactive). For `CCn1c(-c2nonc2N)nc2cncc(CNC3CCNCC3)c21` the value was -0.284 (inactive). Regarding `NC(=O)c1ccc(N(C(N)=O)c2c(F)cccc2F)nc1-c1ccc(F)cc1F`, the Z-AUC is -0.305 (inactive).

In the case of `C[C@]12CC[C@@H]3c4ccc(O)cc4CC[C@H]3[C@H]1[C@@H](O)[C@@H](O)[C@H]2O`, the Z-AUC was 1 (inactive). The figure for `COc1cc2ncn(-c3cc(OCc4ccccc4S(C)(=O)=O)c(C#N)s3)c2cc1OC` is 0.942 (inactive); for `CN1CCc2c(n(Cc3ccc(C(=O)NO)cc3)c3ccccc23)C1` it is 0.742 (inactive). As for `Clc1ccc(C2(c3ccc(-c4cn[nH]c4)cc3)CCNCC2)cc1`, the Z-AUC was 0.223 (inactive). For `CC[C@H](C)n1cc(C)c2c(C(=O)NCc3c(C)cc(C)[nH]c3=O)cc(-c3ccc(N4CCNCC4)nc3)cc21` the value was 1.9 (inactive).

For `COC1CCC(C(=O)c2ccc3nc4c(cc3c2)CCCO4)CC1` (stereo unspecified), the Z-AUC was -0.16 (inactive). For `CCCCc1ccc(NS(=O)(=O)c2ccc(C)c(C(=O)N3CCN(c4cccc(C)c4C)CC3)c2)cc1` the value was 1.4 (inactive); for `COc1cccc(OC)c1-c1cc(C(=O)NC2(C(=O)O)C3CC4CC(C3)CC2C4)nn1-c1ccnc2cc(Cl)ccc12` (stereo unspecified), 1.24 (inactive). For `COc1cc(Nc2nc3ccccc3nc2NS(=O)(=O)c2ccc(NC(=O)c3ccc(C)c(OC)c3)cc2)cc(OC)c1` the value was -0.848 (inactive). The figure for `CNC(=O)[C@H](Cc1ccccc1)NC(=O)[C@H](CC(C)C)[C@H](CSc1cccs1)C(=O)NO` is -0.0435 (inactive). Turning to `COC(=O)[C@H](c1ccccc1Cl)N1CCc2sccc2C1`, the Z-AUC was 1.43 (inactive).

Source of the values: PubChem BioAssay (NCATS).
